From PubChem BioAssay (Tox21)
Results filed as inconclusive are left out. The source holds several records for some structures; these can differ, active in one and inactive in another. The source made the active and inactive calls. Unless noted, calls follow the shape of the full dose curve.

What was measured:
[1] = Nuclear factor erythroid 2-related factor 2/antioxidant responsive element (Nrf2/ARE) small molecule agonists: qHTS cell viability counter screen in human keratinocytes (AID 1919968; active = well fitted curve in the direction sought with a large enough effect in the repeat runs; an effect the other way counts as inactive or inconclusive; also: nearly all actives have a fitted effect of over 55% in size)
Procedure, shortened: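 Cytotoxicity was multiplexed with the Nrf2/ARE luciferase assay in the same wells. Stably transfected HaCaT keratinocytes were treated with test compounds for 23 h at 37 C. Cell viability was then measured by CellTiter-Fluor fluorescence.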

[2] = biological target: Gonadotropin-releasing hormone receptor (Homo sapiens) (UniProt P30968); assay: Human gonadotropin-releasing hormone receptor (GnRHR) small molecule agonists, calcium flux assay in GnRHR-HEK293 cells (AID 1920063); also: nearly all actives have a fitted effect of over 35% in size
Gonadotropin-releasing hormone receptor (Homo sapiens), sequence (P30968 whole entry, looked up): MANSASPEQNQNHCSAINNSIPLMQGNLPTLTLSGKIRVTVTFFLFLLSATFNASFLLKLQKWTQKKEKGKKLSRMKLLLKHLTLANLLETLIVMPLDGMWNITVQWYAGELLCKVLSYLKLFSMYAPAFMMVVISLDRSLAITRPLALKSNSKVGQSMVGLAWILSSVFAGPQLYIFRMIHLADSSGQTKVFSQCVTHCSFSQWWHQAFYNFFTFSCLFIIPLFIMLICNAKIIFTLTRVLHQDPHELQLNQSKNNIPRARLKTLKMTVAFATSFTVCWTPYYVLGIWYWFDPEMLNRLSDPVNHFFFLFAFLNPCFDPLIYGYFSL
Procedure, shortened: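 Agonist activity was measured as intracellular calcium flux in HEK293 cells engineered to stably express human GnRHR. After dye loading for 1 hour at 37 C, compounds in DMSO were added and fluorescence was followed for 3 minutes.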

[3] = biological target: KiSS-1 receptor (Homo sapiens) (UniProt Q969F8); assay: Human kisspeptin (KISS1R) small molecule agonists, calcium flux assay in KISS1R-HEK293 cells (AID 1920064; active = well fitted curve in the direction sought with a large enough effect in the repeat runs; an effect the other way counts as inactive or inconclusive)
KiSS-1 receptor (Homo sapiens), sequence (Q969F8 whole entry, looked up): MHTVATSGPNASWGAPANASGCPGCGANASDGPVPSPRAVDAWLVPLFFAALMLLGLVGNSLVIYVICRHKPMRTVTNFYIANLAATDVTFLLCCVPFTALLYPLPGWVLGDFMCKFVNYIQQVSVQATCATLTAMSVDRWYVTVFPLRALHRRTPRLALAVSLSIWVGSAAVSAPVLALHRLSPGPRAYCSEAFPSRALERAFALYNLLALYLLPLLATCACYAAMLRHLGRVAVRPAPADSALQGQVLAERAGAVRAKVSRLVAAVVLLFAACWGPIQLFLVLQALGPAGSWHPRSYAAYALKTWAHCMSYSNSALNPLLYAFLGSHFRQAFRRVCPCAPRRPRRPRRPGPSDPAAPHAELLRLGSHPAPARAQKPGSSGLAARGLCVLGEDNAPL
Procedure, shortened: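 Agonist activity is monitored as intracellular calcium rise in engineered HEK293 cells carrying human KISS1R. Cells are dye-loaded for 1 h at 37 C before compound addition, and fluorescence is recorded for 3 min.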

[4] = G protein-coupled receptor (GPCR) small molecule agonists, calcium flux assay: HEK293 wild type cell line counter screen (AID 1920065)
Procedure, shortened: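 Seed cells, incubate 18 h (37 C, 5% CO2); add calcium dye, 1 h at 37 C; pin-transfer compounds, ATP control or DMSO; read fluorescence 480/540 nm each second for 3 min.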

[5] = p53 small molecule agonists, cell-based qHTS assay with human liver microsomes (AID 1963577);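 also: p53 response element beta-lactamase reporter cells with liver microsomes plus NADPH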
Procedure, shortened: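 Reporter activation was measured by LiveBLAzer fluorescence intensity in p53RE-bla cells, which had been exposed to compounds for 16 h at 37 C alongside 0.5 mg/mL human liver microsomes and 0.5 mg/mL NADPH (final concentrations).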

[6] = p53 small molecule agonists, cell-based qHTS assay with rat liver microsomes (AID 1963578)
Procedure, shortened: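 Compound in DMSO added to p53RE-bla cells 5 h post-plating; rat microsomes/NADPH 0.5 mg/mL final; 16 h, 37 C; LiveBLAzer 2 h RT.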

[7] = p53 small molecule agonists, cell-based qHTS assay with human liver microsomes: qHTS cell viability counter screen (AID 1963579); also: nearly all actives have a fitted effect of over 45% in size
Procedure, shortened: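 HLM-supplemented (0.5 mg/mL final) and NADPH-supplemented (0.5 mg/mL final) p53RE-bla cultures, 4,000 cells per well, were dosed with compounds in DMSO for 16 h at 37 C; luminescent ATP detection (CellTiter-Glo, 30 min, room temperature) quantified surviving cells.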

[8] = p53 small molecule agonists, cell-based qHTS assay with rat liver microsomes: qHTS cell viability counter screen (AID 1963580); also: nearly all actives have a fitted effect of over 45% in size
Procedure, shortened: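 Cytotoxicity counter screen: intracellular ATP measured by CellTiter-Glo luminescence in the same wells as the beta-lactamase reporter read, on HCT-116 p53RE-bla cells exposed 16 h at 37 C to compounds with rat liver microsomes and NADPH, each 0.5 mg/mL final.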

[9] = p53 small molecule agonists, cell-based qHTS assay: qHTS cell viability counter screen (AID 1963581); also: nearly all actives have a fitted effect of over 45% in size
Procedure, shortened: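 Viability was counter-screened in parallel with the p53 agonist reporter by measuring intracellular ATP luminescence in the same HCT-116 p53RE-bla wells after 16 h compound treatment at 37 C.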

[10] = p53 small molecule agonists, cell-based qHTS assay (AID 1963582; active = well fitted activation curve with a large enough effect in the signal ratio in the repeat runs, not every such curve was filed as active; the % refers to the signal ratio)
Procedure, shortened: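 Cells carrying a p53-responsive bla reporter are treated with test compounds for 16 h at 37 C; beta-lactamase activity is then detected with LiveBLAzer B/G FRET substrate after 2 h at room temperature.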

[11] = biological target: 5-hydroxytryptamine receptor 2A (Homo sapiens) (UniProt P28223); assay: 5-hydroxytryptamine receptor 2A (HTR2A) small molecule antagonists, cell-based qHTS assay (AID 1963586); also: nearly all actives have a fitted effect of over 45% in size
5-hydroxytryptamine receptor 2A (Homo sapiens), sequence (P28223 whole entry, looked up): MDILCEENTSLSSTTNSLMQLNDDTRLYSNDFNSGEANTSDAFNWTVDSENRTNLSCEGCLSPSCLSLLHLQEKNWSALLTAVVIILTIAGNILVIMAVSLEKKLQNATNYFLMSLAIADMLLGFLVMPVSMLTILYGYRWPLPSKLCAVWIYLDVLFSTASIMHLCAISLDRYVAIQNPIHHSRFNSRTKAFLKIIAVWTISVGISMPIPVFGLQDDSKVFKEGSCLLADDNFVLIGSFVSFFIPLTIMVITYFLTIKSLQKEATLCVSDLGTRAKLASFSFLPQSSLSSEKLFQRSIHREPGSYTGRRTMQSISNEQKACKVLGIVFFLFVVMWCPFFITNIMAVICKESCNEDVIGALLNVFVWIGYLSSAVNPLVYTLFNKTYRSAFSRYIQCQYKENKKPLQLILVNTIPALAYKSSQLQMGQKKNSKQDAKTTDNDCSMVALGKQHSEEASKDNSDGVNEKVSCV
Procedure, shortened: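 CHO cells stably expressing human HTR2A were plated for 18 h at 37 C, then loaded with calcium dye for 1 h. Compounds were preincubated 5 min at room temperature before DOI (4 nM solution) was added. Kinetic fluorescence was read for 3 min.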

[12] = biological target: 5-hydroxytryptamine receptor 2A (Homo sapiens) (UniProt P28223); assay: 5-hydroxytryptamine receptor 2A (HTR2A) small molecule agonists, cell-based qHTS assay (AID 1963587); also: nearly all actives have a fitted effect of over 30% in size
Procedure, shortened: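 CHO cells stably expressing human HTR2A, plated 18 h, loaded with calcium dye 1 h at 37 C. Agonist mode: compounds added and intracellular calcium fluorescence recorded kinetically for 2 min at 1 sec intervals.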

[13] = biological target: Muscarinic acetylcholine receptor M1 (Homo sapiens) (UniProt P11229); assay: Cholinergic receptor muscarinic 1 (CHRM1) small molecule antagonists, cell-based qHTS assay (AID 1963588); also: nearly all actives have a fitted effect of over 40% in size; also: potency is read from the fitted curve at half-maximal effect
Muscarinic acetylcholine receptor M1 (Homo sapiens), sequence (P11229 whole entry, looked up): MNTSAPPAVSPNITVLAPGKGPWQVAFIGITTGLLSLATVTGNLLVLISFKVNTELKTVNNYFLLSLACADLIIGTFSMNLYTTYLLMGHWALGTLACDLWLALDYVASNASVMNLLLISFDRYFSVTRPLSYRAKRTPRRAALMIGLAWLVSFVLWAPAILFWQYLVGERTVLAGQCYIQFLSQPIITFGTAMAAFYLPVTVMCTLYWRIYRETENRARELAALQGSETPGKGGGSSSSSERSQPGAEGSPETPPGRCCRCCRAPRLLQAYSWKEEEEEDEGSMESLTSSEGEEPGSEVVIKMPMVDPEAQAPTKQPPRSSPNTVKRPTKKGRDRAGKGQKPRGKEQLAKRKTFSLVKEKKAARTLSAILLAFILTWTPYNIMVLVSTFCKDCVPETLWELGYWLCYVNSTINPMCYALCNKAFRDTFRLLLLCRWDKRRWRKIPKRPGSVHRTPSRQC
Procedure, shortened: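 Compounds were tested at 15 concentrations in three independent runs. Dye-loaded CHRM1-CHO cells were exposed 5 min at room temperature before stimulation by acetylcholine added at 50nM. Intracellular calcium was read kinetically on FDSS for 3 min.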

[14] = biological target: Muscarinic acetylcholine receptor M1 (Homo sapiens) (UniProt P11229); assay: Cholinergic receptor muscarinic 1 (CHRM1) small molecule agonists, cell-based qHTS assay (AID 1963589); also: nearly all actives have a fitted effect of over 35% in size
Procedure, shortened: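 Cells were plated and incubated 18 h at 37 C/5% CO2, loaded with calcium dye for 1 h at 37 C, then treated with compounds in DMSO. Fluorescence was recorded kinetically at 1 sec intervals.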

[15] = biological target: Beta-2 adrenergic receptor (Homo sapiens) (UniProt P07550); assay: Adrenergic beta2 receptor (ADRB2) small molecule antagonists, cell-based qHTS assay (AID 1963592); also: series mostly up to about 92 µM; nearly all actives have a fitted effect of over 50% in size
Beta-2 adrenergic receptor (Homo sapiens), sequence (P07550 whole entry, looked up): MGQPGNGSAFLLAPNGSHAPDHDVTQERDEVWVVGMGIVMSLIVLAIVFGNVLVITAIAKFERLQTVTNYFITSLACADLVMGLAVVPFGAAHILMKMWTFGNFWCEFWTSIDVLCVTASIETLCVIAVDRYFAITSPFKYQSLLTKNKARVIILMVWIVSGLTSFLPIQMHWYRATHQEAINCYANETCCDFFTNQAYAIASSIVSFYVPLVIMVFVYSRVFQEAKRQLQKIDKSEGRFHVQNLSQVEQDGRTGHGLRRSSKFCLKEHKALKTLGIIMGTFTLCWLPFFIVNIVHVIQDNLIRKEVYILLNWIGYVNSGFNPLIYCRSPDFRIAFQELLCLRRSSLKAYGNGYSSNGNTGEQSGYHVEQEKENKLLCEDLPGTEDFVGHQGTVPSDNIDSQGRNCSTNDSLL
Procedure, shortened: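 Assay format: CHO-ADRB2 cells, 18-20hr seeding at 37C/5% CO2, then compound plus 1nM isoproterenol agonist mix for 0.5hr RT. Homogeneous time-resolved fluorescence cAMP detection after 1hr, expressed as 665/615 nm ratio.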

[16] = biological target: Beta-2 adrenergic receptor (Homo sapiens) (UniProt P07550); assay: Adrenergic beta2 receptor (ADRB2) small molecule agonists, cell-based qHTS assay (AID 1963593);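 also: CHO cells stably overexpressing human ADRB2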
Procedure, shortened: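 CHO cells stably over-expressing ADRB2 were plated overnight at 37C, then dosed with compounds plus a stimulation mix containing 100uM IBMX and 25uM Ro-20-1724 for 0.5hr at room temperature. cAMP was measured by HTRF competition, 1hr.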

[17] = biological target: D(2) dopamine receptor (Homo sapiens) (UniProt P14416); assay: Dopamine D2 receptor (DRD2) small molecule agonists, cell-based qHTS assay (AID 1963594); also: nearly all actives have a fitted effect of over 35% in size
D(2) dopamine receptor (Homo sapiens), sequence (P14416 whole entry, looked up): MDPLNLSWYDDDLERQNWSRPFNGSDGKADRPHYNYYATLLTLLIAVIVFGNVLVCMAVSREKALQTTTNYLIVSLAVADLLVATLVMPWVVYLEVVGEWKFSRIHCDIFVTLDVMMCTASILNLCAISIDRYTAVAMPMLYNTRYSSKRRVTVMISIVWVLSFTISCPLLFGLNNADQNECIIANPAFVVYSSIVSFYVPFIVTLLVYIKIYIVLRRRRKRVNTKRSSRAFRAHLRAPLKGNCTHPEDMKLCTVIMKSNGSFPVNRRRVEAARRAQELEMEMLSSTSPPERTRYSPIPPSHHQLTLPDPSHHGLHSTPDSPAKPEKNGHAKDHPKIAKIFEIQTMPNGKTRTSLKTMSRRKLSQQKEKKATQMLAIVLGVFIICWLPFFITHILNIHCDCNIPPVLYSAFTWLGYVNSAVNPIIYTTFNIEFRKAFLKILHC
Procedure, shortened: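 HEK293 cells stably expressing human DRD2, pre-treated with PDE inhibitor Ro20-1724 (0.1 mM final) and compound 10 min at room temperature, then stimulated with NKH477 (200nM […]) for 30 min. cAMP read by HTRF (665/620 nm).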

[18] = biological target: D(2) dopamine receptor (Homo sapiens) (UniProt P14416); assay: Dopamine D2 receptor (DRD2) small molecule antagonists, cell-based qHTS assay (AID 1963595; active = well fitted inhibition curve with a large enough effect in the signal ratio in the repeat runs, with a control signal flat; the % refers to the signal ratio)
Procedure, shortened: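 In this cell-based antagonist screen, compounds act for 10 min at room temperature before a 30 min challenge with 12 nM quinpirole and 200 nM NKH477. cAMP is quantified by HTRF competition in DRD2-HEK293 cells containing 0.1 mM Ro20-1724.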

[19] = cAMP Responsive Elements (CRE) small molecule agonists, cell-based qHTS assay (AID 1963590)
Procedure, shortened: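 Cells carrying a CRE-driven beta-lactamase reporter (HEK 293T) are seeded, incubated overnight (18 h), and treated with test compounds for 3 h at 37 C; reporter activity is then detected with a FRET substrate after 2 h at room temperature.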

[20] = cAMP Responsive Elements (CRE) small molecule antagonists, cell-based qHTS assay (AID 1963591; active = well fitted inhibition curve with a large enough effect in the signal ratio in the repeat runs, not every such curve was filed as active; the % refers to the signal ratio)
Procedure, shortened: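 Cells (CRE-bla HEK 293T, DMEM with 10% dialyzed FBS and 25 mM HEPES) are seeded and incubated 18 h. Compounds are added with NKH477 agonist at 0.25 uM final for 3 h, then FRET substrate for 2 h.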

Measured: Potency

CSc1cnccn1
inactive: [1] | [2] | [3] | [4] | [5] | [6] | [7] | [8] | [9] | [10] | [11] | [12] | [13] | [14] | [15] | [16] | [17] | [18]

OCC#CCO
inactive: [1] | [2] | [3] | [4] | [5] | [6] | [7] | [8] | [9] | [10] | [11] | [12] | [14] | [19] | [20] | [15] | [16] | [17] | [18]
17 µM (active) and inactive: [13]

C[N+](C)(CCOc1ccccc1)Cc1cccs1
inactive: [1] | [2] | [3] | [4] | [5] | [6] | [7] | [8] | [9] | [10] | [11] | [12] | [13] | [14] | [19] | [20] | [15] | [16] | [17] | [18]

Clc1ccc2c(Cl)ccnc2c1
inactive: [1] | [2] | [3] | [4] | [5] | [6] | [7] | [8] | [9] | [10] | [11] | [12] | [13] | [14] | [19] | [20] | [15] | [16] | [17] | [18]

CCN(CC)c1ccc(C=O)c(O)c1
inactive: [1] | [2] | [3] | [4] | [5] | [6] | [7] | [8] | [9] | [10] | [11] | [12] | [13] | [14] | [19] | [20] | [15] | [17] | [18]

Oc1cccc2ccccc12
inactive: [1] | [2] | [3] | [4] | [5] | [6] | [7] | [8] | [9] | [10] | [11] | [12] | [13] | [14] | [19] | [20] | [15] | [17] | [18]

Cc1cc(C)c(C(=O)O)c(C)c1
inactive: [1] | [2] | [3] | [4] | [5] | [6] | [7] | [8] | [9] | [10] | [11] | [12] | [20] | [15] | [16] | [17]

CC#N
inactive: [1] | [4] | [5] | [6] | [7] | [9] | [10] | [11] | [12] | [13] | [14] | [19] | [20] | [15] | [17] | [18]

OCCOCCOCCOCCOCCO
inactive: [1] | [2] | [3] | [4] | [5] | [6] | [7] | [8] | [9] | [10] | [11] | [12] | [13] | [14] | [19] | [20] | [15] | [16] | [17] | [18]

NCCNCCNCCN
inactive: [1] | [2] | [3] | [4] | [5] | [6] | [7] | [8] | [9] | [10] | [11] | [12] | [13] | [14] | [19] | [20] | [15] | [16] | [17] | [18]

CCc1cnc(C(=O)O)c(C(=O)O)c1
inactive: [1] | [2] | [3] | [4] | [5] | [6] | [7] | [8] | [9] | [10] | [11] | [12] | [13] | [14] | [19] | [15] | [16] | [17] | [18]

C[Si](C)O[Si](C)C
inactive: [1] | [2] | [3] | [4] | [5] | [6] | [7] | [8] | [9] | [10] | [11] | [12] | [14] | [19] | [20] | [15] | [16] | [17] | [18]

CCC(CC)C(C)CCOC(C)=O (configuration not stated)
inactive: [1] | [2] | [3] | [4] | [5] | [6] | [7] | [8] | [10] | [11] | [12] | [13] | [14] | [19] | [15] | [17] | [18]

CCCCC/C=C/C=C/C=O
inactive: [1] | [2] | [3] | [4] | [5] | [6] | [7] | [8] | [9] | [10] | [12] | [13] | [14] | [19] | [20] | [15] | [16] | [17] | [18]
